Experimental findings from PubChem BioAssay AID651610 (Broad Institute, 2012) are described below.

Hit rate of the full screen: of about 360,000 compounds, about 3,900 (1.1%) were called active.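 How the source made its calls: active means mean replicate inhibition score of at least 50 and every replicate individually at or above 50; inconclusive means only one of the two criteria met; inactive means mean below 50 and not all replicates reaching 50.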 The sample as a whole holds a higher share of actives than the screen did.

The experiment in a line: inhibitors of HIV-1 Env-driven cell-cell fusion, primary screen, HeLa-JRFL effector, CEM21 target cells, luciferase (AID 651610).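 Further: 0% = plate neutral controls and 100% = maraviroc near 300 nM.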 To be noted: active compounds read high; at 16.7 µM unless noted.
`N#C[C@H]1[C@H](c2ccc(-c3ccccc3)cc2)[C@@H](CO)N1C(=O)Cc1ccccc1`: the inhibition (as a rule, the change of the read-out against control, counted positive when it falls) was -31.2% (inactive).
Under `CCOC(=O)C(Cc1ccccc1)NC(=O)CCC(=O)c1ccc(OC)cc1` (configuration not stated) stands 4.22% [at 12.3 µM] (inactive); under `CC1CCCCN1S(=O)(=O)c1ccc(S(=O)(=O)N(CC(=O)Nc2ccccc2)Cc2cccs2)cc1` (configuration not stated), 20% [at 12.3 µM] (inactive).
Under `C[C@H]1CN([C@@H](C)CO)C(=O)Cc2cc(NC(=O)Cc3ccccc3)ccc2O[C@H]1CN(C)S(=O)(=O)c1cccs1` stands 98.7% [at 12.3 µM] (active); under `C[C@@H]1CN([C@H](C)CO)C(=O)c2cccc(NC(=O)Nc3cccc4ccccc34)c2O[C@@H]1CN(C)Cc1ccccc1`, -16.3% (inactive).
Turning to `Cc1ccc(S(=O)(=O)Nc2ccc3c(c2)C(=O)N([C@H](C)CO)C[C@@H](C)[C@H](CN(C)S(=O)(=O)c2cccs2)OCCCC[C@@H](C)O3)cc1`, the inhibition is -10.4% (inactive).
With `COc1ccc(NC(=O)Nc2ccc3c(c2)C(=O)N([C@H](C)CO)C[C@@H](C)[C@@H](CN(C)C(=O)NC(C)C)OCCCC[C@H](C)O3)cc1` the figure was -15.9% (inactive).
Under `C[C@H](CO)N1C[C@H](C)[C@@H](CN(C)C(=O)Nc2cccc3ccccc23)OCCCC[C@H](C)Oc2ccc(N(C)C)cc2C1=O` stands 67.4% (active).
Under `Cc1noc(C)c1C(=O)N(C)C[C@H]1OCc2ccccc2-c2c(n(C)c3ccccc23)C(=O)N([C@@H](C)CO)C[C@H]1C` stands -3.54% (inactive); under `C[C@@H]1CCCCO[C@H](CN(C)C)[C@H](C)CN([C@@H](C)CO)C(=O)c2cc(NS(=O)(=O)c3cn(C)cn3)ccc2O1`, 57.7% (active); under `C[C@H](CO)N1C[C@H](C)[C@H](CN(C)C(=O)Nc2ccc(C(F)(F)F)cc2)Oc2ccc(NS(=O)(=O)c3cn(C)cn3)cc2CC1=O`, 10.7% (inactive).
With `N#Cc1ccc(C(c2nnnn2CCc2ccccc2)N2CCCCCC2)cc1` (configuration not stated), the inhibition is 90.5% [at 12.3 µM] (active).
Under `C[C@@H]1NC(=O)[C@@]2(C)[C@@H](c3ccccc3)[C@H]3COc4ccccc4[C@@H]3N2C1=O` stands 1% [at 12.3 µM] (inactive).
Under `O=C(c1ccc(S(=O)(=O)N2CCCC2)cc1)N1CCN(c2ccccc2F)CC1` stands -21.7% [at 12.3 µM] (inactive).
With `Cc1noc(C)c1NC(=O)N(C)C[C@@H]1OCCCC[C@@H](C)Oc2ccc(NC(=O)C3CCCCC3)cc2C(=O)N([C@H](C)CO)C[C@@H]1C` the figure was -14% (inactive).
As to `O=C(O)C1CCN(C(=O)c2cc(F)cc3c2OCOC3)CC1`, the inhibition was -1.42% [at 12.3 µM] (inactive).
Under `c1ccc(-c2cnc(CN3CCN(c4ccccc4)CC3)o2)cc1` stands 3.52% [at 12.3 µM] (inactive).
Under `COc1cccc(/C=N/Nc2ncc(C(F)(F)F)cc2Cl)c1O` stands 74.7% [at 12.3 µM] (active).
With `COCC#Cc1cnc2c(c1)C(=O)N([C@@H](C)CO)C[C@@H](C)[C@@H](CN(C)C(=O)Nc1ccccc1OC)O2` the figure was 2.09% (inactive); with `Cc1noc(C)c1S(=O)(=O)Nc1ccc2c(c1)C(=O)N([C@H](C)CO)C[C@@H](C)[C@@H](CN(C)S(=O)(=O)c1ccc(Cl)cc1)O2`, -6.25% (inactive).
Take `O=C(Nc1cccn(Cc2c(Cl)cccc2Cl)c1=O)c1ccc(Cl)cc1`: the inhibition was 76.4% [at 12.3 µM] (active).
With `CCCN1C(=O)c2[nH]nc(-c3ccccc3)c2C1c1ccccc1` (configuration not stated) the figure was -22.9% [at 12.3 µM] (inactive).
Under `CCOC(=O)C1=C(CCc2ccccc2)NC(=O)NC1c1ccc2ccccc2c1` (configuration not stated) stands 6.29% [at 12.3 µM] (inactive); under `C[C@H](CO)N1C[C@H](C)[C@@H](CN(C)S(=O)(=O)c2ccc(Cl)cc2)Oc2ccc(NS(=O)(=O)c3cccs3)cc2CC1=O`, -22% (inactive).
On to `CCN1C(=O)[C@H]2[C@@H](c3ccc(C)cc3)N3C(=O)N(c4cccc(Br)c4)C(=O)[C@@]3(CC)[C@H]2C1=O`, for which the inhibition is 82.7% [at 12.3 µM] (active).
With `C[C@H](CO)N1C[C@H](C)[C@H](CN(C)C(=O)c2ccccc2)OCCCC[C@H](C)Oc2ccc(NS(C)(=O)=O)cc2C1=O` the figure was -12.1% (inactive); with `N#C[C@@H]1[C@@H](c2ccc(-c3ccccc3F)cc2)[C@@H](CO)N1C(=O)c1ccccn1`, 16.4% (inactive).
With `CN(C)CCCNC(=O)C[C@@H]1C=C[C@H](NC(=O)Cc2cccnc2)[C@H](CO)O1` the figure was 12.3% (inactive); with `C[C@@H](O)C#Cc1cnc2c(c1)C(=O)N([C@@H](C)CO)C[C@H](C)[C@H](CN(C)C(=O)c1ccccc1F)O2`, 5.54% (inactive); with `Cc1n[nH]c(=O)c2c1nnn2Cc1ccc(F)cc1`, -10.3% [at 12.3 µM] (inactive).
Under `CN(C(=O)CCN1C(=O)/C(=C/c2ccccc2F)SC1=S)C1CCS(=O)(=O)C1` (configuration not stated) stands -6.28% [at 12.3 µM] (inactive); under `CC(NCc1ccccc1OC1CCCC1)c1ccccc1` (configuration not stated), 62.5% [at 12.3 µM] (active).
For `c1ccc(CNc2ncnc3[nH]ncc23)cc1`, the inhibition is 27.4% [at 12.3 µM] (inactive).
With `COc1ccccc1NC(=O)CSc1nnc(Cn2nnc(-c3ccccc3)n2)n1-c1ccccc1` the figure was -41.2% [at 12.3 µM] (inactive).
With `C[C@H]1CN([C@@H](C)CO)C(=O)Cc2cc(NC(=O)NC3CCCCC3)ccc2O[C@H]1CN(C)S(=O)(=O)c1cccs1`, the inhibition was 56.2% (active).
With `CCNC(=O)c1cc2c(c(-c3cccc(C4=CCCC4)c3)n1)[C@H](CCO)N([S@@](=O)C(C)(C)C)C2` the figure was -0.132% (inactive).
For the compound `C[C@H]1CN([C@@H](C)CO)C(=O)c2cc(-c3cccc(C(=O)N(C)C)c3)cnc2O[C@H]1CN(C)S(=O)(=O)c1ccccc1`, the inhibition was -10.1% (inactive).
With `C[C@@H]1CN([C@@H](C)CO)C(=O)Cc2cc(NC(=O)C3CCCCC3)ccc2O[C@@H]1CN(C)CC1CCCCC1` the figure was -8.61% (inactive); with `C[C@@H]1CN([C@H](C)CO)C(=O)c2cc(C#CC3CCCC3)cnc2O[C@@H]1CN(C)C(=O)C1CCC1`, -5.58% (inactive); with `C[C@@H]1CN([C@@H](C)CO)C(=O)c2cc(NC(=O)Cc3ccccc3)ccc2O[C@@H]1CN(C)S(=O)(=O)c1ccccc1`, -22.1% (inactive).
Under `C[C@H](CO)N1C[C@H](C)[C@H](CN(C)Cc2ccc(C(F)(F)F)cc2)OCCCC[C@H](C)Oc2ccc(NS(=O)(=O)c3ccc(Cl)cc3)cc2C1=O` stands 18.4% (inactive).
Under `C[C@H]1CN([C@@H](C)CO)C(=O)c2ccccc2-c2ccccc2CO[C@H]1CN(C)S(=O)(=O)c1ccccc1C#N` stands 66.4% (active).
